Assay [1] can be described thus: Quantitative High-Throughput drug screen in 47 multiple myeloma cell lines against the NCATS MIPE library collection: H1112_PLB cell viability assay (AID 1918967; note: nearly all actives have a fitted effect of over 30% in size). The method, boiled down:
(§1)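 Myeloma cell lines, 500 cells per well, exposed to MIPE 4.0 library compounds for 48 h at 37C, 5% CO2. Viability from ATP by CellTiter-Glo luminescence; normalised to DMSO (100%) and media-only (0%) wells.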

Assay [2] in a line: Quantitative High-Throughput drug screen in 47 multiple myeloma cell lines against the NCATS MIPE library collection: Karpas25_ECACC cell viability assay (AID 1918968; note: nearly all actives have a fitted effect of over 35% in size). Summed up:
as §1

The nature of assay [3]: Quantitative High-Throughput drug screen in 47 multiple myeloma cell lines against the NCATS MIPE library collection: KMS27_JCRB cell viability assay (AID 1918970). Note: nearly all actives have a fitted effect of over 30% in size. Summed up:
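Luminescent ATP read-out (CellTiter-Glo, 5 min at room temperature) after 48 h compound exposure of 500 KMS27_JCRB cells per well; DMSO wells define full viability and media-only wells zero.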

Assay [4] in a line: Quantitative High-Throughput drug screen in 47 multiple myeloma cell lines against the NCATS MIPE library collection: KMS12BM_JCRB cell viability assay (AID 1918971). Note: nearly all actives have a fitted effect of over 35% in size. Summed up:
(§2)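 Relative luminescence from CellTiter-Glo served as the viability signal, referenced to DMSO-treated (100%) and cell-free medium (0%) controls. Treatment lasted 48 hours at 37C with 500 cells per well.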

A short description of assay [5]: Quantitative High-Throughput drug screen in 47 multiple myeloma cell lines against the NCATS MIPE library collection: KMS12PE_JCRB cell viability assay (AID 1918972). Note: nearly all actives have a fitted effect of over 30% in size. Summed up:
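We plated 500 myeloma cells per well, pinned in MIPE 4.0 compounds, and incubated for 48 hours at 37C. ATP was then quantified with CellTiter-Glo, with DMSO and media-only wells defining 100% and 0%.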

A short description of assay [6]: Quantitative High-Throughput drug screen in 47 multiple myeloma cell lines against the NCATS MIPE library collection: KMS20_JCRB cell viability assay (AID 1918973). Note: nearly all actives have a fitted effect of over 45% in size. The method, boiled down: as §1
Assay [7] in a line: Quantitative High-Throughput drug screen in 47 multiple myeloma cell lines against the NCATS MIPE library collection: MOLP8_DSMZ cell viability assay (AID 1918977). Note: nearly all actives have a fitted effect of over 45% in size. The method, boiled down:
(§3)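 Plated at 500 cells per well, myeloma lines received MIPE 4.0 compounds by pin tool. Following 48 h culture at 37 °C, CellTiter-Glo luminescence gave viability relative to DMSO and media-only controls.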

Assay [8] can be described thus: Quantitative High-Throughput drug screen in 47 multiple myeloma cell lines against the NCATS MIPE library collection: NCIH929_DSMZ cell viability assay (AID 1918978). Note: nearly all actives have a fitted effect of over 35% in size. Summed up: as §3
Assay [9] can be described thus: Quantitative High-Throughput drug screen in 47 multiple myeloma cell lines against the NCATS MIPE library collection: OCIMY1_PLB cell viability assay (AID 1918979). Note: nearly all actives have a fitted effect of over 35% in size. Summed up:
as §3

The nature of assay [10]: Quantitative High-Throughput drug screen in 47 multiple myeloma cell lines against the NCATS MIPE library collection: MM1R_ATCC cell viability assay (AID 1918981). Note: nearly all actives have a fitted effect of over 35% in size. The method, boiled down: as §3
Assay [11] is described as follows: Quantitative High-Throughput drug screen in 47 multiple myeloma cell lines against the NCATS MIPE library collection: LP1_DSMZ cell viability assay (AID 1918982). Note: nearly all actives have a fitted effect of over 35% in size. Summed up: as §3
A short description of assay [12]: Quantitative High-Throughput drug screen in 47 multiple myeloma cell lines against the NCATS MIPE library collection: KMS28PE_JCRB cell viability assay (AID 1918983). Note: nearly all actives have a fitted effect of over 35% in size. The method, boiled down:
as §3

Assay [13] is described as follows: Quantitative High-Throughput drug screen in 47 multiple myeloma cell lines against the NCATS MIPE library collection: KMS34_JCRB cell viability assay (AID 1918985). Note: nearly all actives have a fitted effect of over 40% in size. The method, boiled down: as §3
Assay [14] can be described thus: Quantitative High-Throughput drug screen in 47 multiple myeloma cell lines against the NCATS MIPE library collection: OCIMY7_PLB cell viability assay (AID 1918987). Note: nearly all actives have a fitted effect of over 65% in size. The method, boiled down: as §3
A short description of assay [15]: Quantitative High-Throughput drug screen in 47 multiple myeloma cell lines against the NCATS MIPE library collection: OCIMY5_PLB cell viability assay (AID 1918988). Note: nearly all actives have a fitted effect of over 65% in size. The method, boiled down:
as §3

Assay [16] can be described thus: Quantitative High-Throughput drug screen in 47 multiple myeloma cell lines against the NCATS MIPE library collection: KMS21BM_JCRB cell viability assay (AID 1918974). Conditions: ATP luminescence, 48 h; viability: at 45.8 µM (top of the series). Summed up: as §1
A short description of assay [17]: Quantitative High-Throughput drug screen in 47 multiple myeloma cell lines against the NCATS MIPE library collection: KMS26_JCRB cell viability assay (AID 1918975). Note: nearly all actives have a fitted effect of over 45% in size. The method, boiled down:
as §2

The nature of assay [18]: Quantitative High-Throughput drug screen in 47 multiple myeloma cell lines against the NCATS MIPE library collection: MMM1_PLB cell viability assay (AID 1918976). Note: nearly all actives have a fitted effect of over 35% in size. Summed up: as §3
Assay [19] in a line: Quantitative High-Throughput drug screen in 47 multiple myeloma cell lines against the NCATS MIPE library collection: MM1S_ATCC cell viability assay (AID 1918980). Note: nearly all actives have a fitted effect of over 45% in size. Summed up:
as §3

A short description of assay [20]: Quantitative High-Throughput drug screen in 47 multiple myeloma cell lines against the NCATS MIPE library collection: L363_DSMZ cell viability assay (AID 1918984). Note: nearly all actives have a fitted effect of over 40% in size. Summed up:
as §3

Results filed as inconclusive are left out. The source made the active and inactive calls. Calls come from the whole dose curve; as a rule, active = well fitted curve in the direction sought with a large enough effect; inconclusive = small, poorly fitted or top-dose-only effect, or another doubt; inactive = no such curve, though single readings can be large; an effect the other way counts as inactive or inconclusive.
Potency is the fitted concentration of half-maximal effect.

As to `CCCc1cc(C(N)=S)ccn1`, the Potency entry in [1], in [2], in assay [3], in assay [4], in [5] and in assay [6] was “inactive” each time. For the same compound, the Potency result in [7], in assay [8], in assay [9], in assay [10], in assay [11] and in assay [12] was “inactive” in each case. Besides, the Potency result in [13], in assay [14] and in assay [15] was “inactive” each time.

As to `Cc1ccc(S(=O)(=O)N[C@@H](Cc2ccccc2)C(=O)CCl)cc1`, the Potency in assay [1] was 16.6 µM (active); in assay [2] it was 9.35 µM (active); in assay [3], 13.2 µM (active); in [4] it was 18.7 µM (active); in assay [5] it was 16.6 µM (active); in assay [16] it was 14.8 µM (active). In addition, the Potency in assay [17] was 18.7 µM (active); in assay [18] it was 20.9 µM (active); in [8], 10.5 µM (active); in assay [9], 23.5 µM (active); in assay [19], 11.8 µM (active); in assay [10], 16.6 µM (active). Further, the Potency is 20.9 µM (active) in [11]; 11.8 µM (active) in [20]; 20.9 µM (active) in assay [13]; 3.32 µM (active) in [14]; 7.43 µM (active) in [15].

`COc1cc(NS(=O)(=O)c2ccc(N)cc2)nc(OC)n1`: the Potency result in assay [1], in [2], in assay [3], in assay [4], in assay [5] and in assay [16] was “inactive” each time. The Potency entry in assay [17], in assay [8], in assay [9], in assay [10], in assay [11] and in assay [12] was “inactive” in each case. In addition, the Potency entry in assay [20] and in assay [14] was “inactive” in each case.

Consider `CCOC(=O)[C@H](CCc1ccccc1)N[C@H]1CS[C@H](c2cccs2)CN(CC(=O)O)C1=O`, for which the Potency in assay [1] is 13.2 µM (active); in assay [2], 5.9 µM (active); in assay [3], 0.296 µM (active); in assay [4], 23.5 µM (active); in assay [5], 1.66 µM (active); in [6], 1.66 µM (active). The Potency in assay [16] was 0.132 µM (active); in assay [17], 18.7 µM (active); in assay [18], 16.6 µM (active); in assay [7], 20.9 µM (active); in [8], 5.9 µM (active); in [19], 0.418 µM (active). Also, the Potency in assay [10] was 18.7 µM (active); in assay [12] it was 18.7 µM (active); in assay [20], 0.662 µM (active); in [13], 10.5 µM (active); in assay [15], 16.6 µM (active). In assay [9], the Potency result was “inactive”.

With `CN(C)CCc1c[nH]c2ccc(C[C@H]3COC(=O)N3)cc12`, the Potency result in assay [1], in [2], in [3], in [4], in [5] and in assay [17] was “inactive” throughout. In addition, the Potency entry in [8], in [9], in assay [10], in assay [11], in [20] and in assay [13] was “inactive” in each case. Besides, the Potency result in assay [14] and in [15] was “inactive” each time.

As for `CNNCc1ccc(C(=O)NC(C)C)cc1`, the Potency result in assay [1], in assay [3], in assay [5], in [8] and in [9] was “inactive” each time. Moreover, the Potency in assay [2] is 5.26 µM (active); in assay [4], 4.69 µM (active); in [16], 2.35 µM (active); in assay [17], 18.7 µM (active); in assay [18], 8.33 µM (active); in [10], 11.8 µM (active). The Potency in assay [12] was 13.2 µM (active); in [15], 16.6 µM (active).

Values taken from PubChem BioAssay (NCATS).
